Experimental findings from PubChem BioAssay (NCI) are described below.

Structures are written as SMILES. The panel holds about 83,000 compounds, 20% with a hit somewhere; the sample as a whole holds those more often.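 Note: values are percent growth. 100 is the growth of untreated cells, values between 100 and 0 indicate rising inhibition; between -100 and 0 indicates cell death.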 A number with no mark means an inactive call. Calls of active or inactive are those of the source. Rule for the calls: active = growth percent below 10; inactive = the rest.

Among the test systems are HT29 colon; SNB-75 CNS; SNB-19 CNS; PC-3 prostate; SK-MEL-5 melanoma; UACC-62 melanoma; SK-MEL-28 melanoma; SN12C renal; UO-31 renal; TK-10 renal; ACHN renal; CAKI-1 renal; A498 renal; CCRF-CEM leukemia; MOLT-4 leukemia; SR leukemia; LOX IMVI melanoma; SK-MEL-2 melanoma; U251 CNS; EKVX NSCLC.
Common to all, as to assay: NCI-60 one-dose screen, 48 h (100 = growth as untreated, 0 = no growth, -100 = all killed)
Holding throughout (conditions): 10 µM unless noted

Take `COc1ccc(-c2csc(NC(=O)c3cc(OC)c(OC)c(OC)c3)n2)cc1`: the growth in the assay with HT29 colon is 110%; with SNB-75 CNS, 102%; in the assay on SNB-19 CNS it was 94%; with PC-3 prostate, 90.9%; in the assay on SK-MEL-5 melanoma, 98.5%; in the assay on UACC-62 melanoma it was 89%. Further, the growth is 101% with SK-MEL-28 melanoma; 98.7% in the assay with SN12C renal; 89.3% in the assay on UO-31 renal; 117% in the assay with TK-10 renal; 107% in the assay on ACHN renal; 94.1% in the assay with CAKI-1 renal. The growth was 92.2% with A498 renal, 105% with CCRF-CEM leukemia, 103% in the assay on MOLT-4 leukemia and 95.8% in the assay with SR leukemia.
Turning to `O=C(Nc1ccc(OCc2nnc(-c3ccccc3)o2)c(F)c1)Nc1ccc(Cl)c(C(F)(F)F)c1`, the growth is 9.92% (active) with HT29 colon; 40.2% with SNB-75 CNS; 29.9% in the assay with SNB-19 CNS; -16.2% (active) with PC-3 prostate; 4.6% (active) in the assay on SK-MEL-5 melanoma; 27.4% in the assay on UACC-62 melanoma. Further, the growth was 7.41% (active) with LOX IMVI melanoma; 49.2% with SK-MEL-28 melanoma; 16.2% in the assay with SK-MEL-2 melanoma; 16.1% with SN12C renal; -19% (active) in the assay on UO-31 renal; 33.7% in the assay with TK-10 renal. Moreover, the growth is 9.47% (active) in the assay on ACHN renal; 16.4% in the assay on CAKI-1 renal; 18% with A498 renal; 18.9% in the assay on CCRF-CEM leukemia; 13.7% in the assay on MOLT-4 leukemia.
With `Cc1cc(NCCCNc2ccnc3cc(Cl)ccc23)nc(N2CCN(C)CC2)n1`, the growth in the assay on HT29 colon was 15.2%; with SNB-75 CNS it was 76.6%; in the assay on SNB-19 CNS, 115%; in the assay on U251 CNS it was 69.7%; in the assay with UACC-62 melanoma it was 33.4%; with SK-MEL-28 melanoma, 88.3%. Further, the growth is 77.6% with SN12C renal; 58.6% in the assay with UO-31 renal; 133% in the assay with TK-10 renal; 45.7% in the assay on ACHN renal; 57% in the assay on CAKI-1 renal; 82.4% in the assay with A498 renal. Moreover, the results for the growth with CCRF-CEM leukemia, in the assay with MOLT-4 leukemia and with SR leukemia were 26.1%, 21.2% and 0.0449% (active), respectively.
In the case of `c1ccc(-c2nn[nH]n2)c(-c2ccc(CN3CCN(c4nsc5ccccc45)CC3)cc2)c1`, the growth was 58.6% with HT29 colon; 91.1% with SNB-75 CNS; 98.3% with SNB-19 CNS; 84.7% in the assay with PC-3 prostate; 97.2% in the assay with SK-MEL-5 melanoma; 91.4% with UACC-62 melanoma. Moreover, the growth in the assay with LOX IMVI melanoma is 102%; in the assay with SK-MEL-28 melanoma it was 113%; in the assay with SK-MEL-2 melanoma, 120%; with EKVX NSCLC, 106%; in the assay with SN12C renal, 92.6%; in the assay with UO-31 renal, 103%. Besides, the growth in the assay with TK-10 renal is 103%; in the assay with ACHN renal it was 98.7%; in the assay on CAKI-1 renal it was 84%; with A498 renal, 85.1%.
On to `O=C(C(Br)Br)C(Br)C(Br)c1ccccc1` (configuration not stated), for which the growth in the assay with HT29 colon was -5.3% (active); in the assay with SNB-75 CNS, 115%; with SNB-19 CNS it was 112%; with PC-3 prostate, 101%; with SK-MEL-5 melanoma, 99.3%; with UACC-62 melanoma, 95.2%. Further, the growth in the assay with LOX IMVI melanoma was 53.3%; in the assay on SK-MEL-28 melanoma, 106%; in the assay on SK-MEL-2 melanoma, 117%; in the assay on EKVX NSCLC, 117%; in the assay with SN12C renal, 93.7%; in the assay with UO-31 renal, 17.8%. The growth is 27.7% with TK-10 renal; 6.67% (active) with ACHN renal; 72.7% in the assay with CAKI-1 renal; 101% in the assay on A498 renal; 14.8% in the assay on CCRF-CEM leukemia; 27.7% in the assay on MOLT-4 leukemia. Further, the growth in the assay with SR leukemia is 19.3%.
Turning to `O=C(Cc1ccccn1)C(F)(F)C(F)(F)C(F)(F)F`, the growth was 111% in the assay on HT29 colon; 93.6% in the assay on SNB-75 CNS; 99.8% in the assay on SNB-19 CNS; 91.3% in the assay on PC-3 prostate; 110% in the assay on SK-MEL-5 melanoma; 102% in the assay on UACC-62 melanoma. Further, the growth in the assay with LOX IMVI melanoma is 95.5%; with SK-MEL-28 melanoma it was 105%; in the assay on SK-MEL-2 melanoma, 109%; in the assay on EKVX NSCLC it was 130%; in the assay on SN12C renal it was 95.2%; with UO-31 renal it was 91.6%. Besides, the growth in the assay with TK-10 renal was 117%; in the assay with ACHN renal, 111%; in the assay on A498 renal it was 126%; with CCRF-CEM leukemia, 97.5%; in the assay with MOLT-4 leukemia, 97%; with SR leukemia, 97.9%.
On to `OC(c1cc(C(F)(F)F)nc2c(C(F)(F)F)cccc12)C1CCCCN1` (configuration not stated), for which the growth in the assay on HT29 colon was -66.5% (active); in the assay with SNB-75 CNS, 33%; with SNB-19 CNS, 53.7%; in the assay with PC-3 prostate, 36.7%; with SK-MEL-5 melanoma it was 61.3%; in the assay on UACC-62 melanoma it was 76.6%. Besides, the growth in the assay on LOX IMVI melanoma was 11.9%; with SK-MEL-28 melanoma, 72.1%; in the assay on SK-MEL-2 melanoma, 56.4%; in the assay on EKVX NSCLC it was 76.4%; in the assay on UO-31 renal, 41.8%; in the assay with TK-10 renal it was 11.9%. Also, the growth in the assay on CAKI-1 renal is 48.4%; in the assay with A498 renal, 53%; in the assay with CCRF-CEM leukemia, 65.2%; in the assay on MOLT-4 leukemia, 19.7%.
In the case of `Fc1ccc(-c2nnc(-c3c(-c4ccc(F)cc4)nc4ncccn34)o2)cc1`, the growth is 93.2% with HT29 colon; 102% with SNB-75 CNS; 107% in the assay on SNB-19 CNS; 104% in the assay with PC-3 prostate; 95.4% in the assay with SK-MEL-5 melanoma; 100% in the assay with UACC-62 melanoma. The growth was 96.4% with LOX IMVI melanoma; 101% in the assay with SK-MEL-28 melanoma; 108% in the assay on EKVX NSCLC; 104% with SN12C renal; 77.8% in the assay with UO-31 renal; 111% with TK-10 renal. Besides, the growth in the assay on ACHN renal is 97.8%; with CAKI-1 renal, 100%; in the assay with A498 renal, 69.8%; in the assay with CCRF-CEM leukemia, 96.7%; in the assay with MOLT-4 leukemia it was 83.4%.
On to `CCN1C[C@@H](C)n2c(c(O)c3c(=O)n(Cc4ccc(F)c(Cl)c4)nc(C(=O)NC)c32)C1=O`, for which the growth with HT29 colon is 106%; in the assay with SNB-75 CNS, 20.2%; with SNB-19 CNS it was 12%; with PC-3 prostate, 69.4%; with SK-MEL-5 melanoma, 15.1%; in the assay with UACC-62 melanoma it was -4.84% (active). Moreover, the growth in the assay on SK-MEL-28 melanoma is 28.9%; in the assay with SN12C renal it was 9.18% (active); in the assay with UO-31 renal, 11%; with TK-10 renal it was 31.6%; with ACHN renal, 13.7%; with CAKI-1 renal, 15.9%. Also, the growth is -7.58% (active) in the assay with A498 renal, 40.4% with CCRF-CEM leukemia and 21.6% in the assay on MOLT-4 leukemia.
Consider `C[N+]1(CCc2ccccc2)CCC(CCC2CC[N+](C)(CCc3ccccc3)CC2)CC1` (configuration not stated), for which the growth was 94% in the assay on HT29 colon; 83.9% with SNB-75 CNS; 98.1% in the assay on SNB-19 CNS; 101% with PC-3 prostate; 100% in the assay on SK-MEL-5 melanoma; 85.7% with UACC-62 melanoma. Moreover, the growth is 102% with LOX IMVI melanoma; 111% in the assay with SK-MEL-28 melanoma; 119% in the assay on SK-MEL-2 melanoma; 97.2% in the assay on EKVX NSCLC; 88.5% in the assay with SN12C renal; 72.7% in the assay with UO-31 renal. The growth with TK-10 renal was 96.9%; in the assay with ACHN renal it was 101%; in the assay on CAKI-1 renal, 96.6%; with CCRF-CEM leukemia, 127%; in the assay with MOLT-4 leukemia, 123%; in the assay on SR leukemia, 120%.
